Experimental data from PubChem BioAssay (NCI).
The panel holds about 83,000 compounds, 20% with a hit somewhere; the sample as a whole holds those more often.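 A percent growth of 40 corresponds to 60% growth inhibition; 0 means no net growth; -100 means all cells died. Active threshold: below 10.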 Unmarked numbers belong to inactive results. Active and inactive are the calls of the source.

Experiments:
Experiment in all cases: NCI-60 one-dose screen, 48 h (100 = growth as untreated, 0 = no growth, -100 = all killed)
Settings in all cases: 10 µM unless noted
NCI-H23 lung = test system: NCI-H23 lung
NCI-H226 lung = test system: NCI-H226 lung
NCI-H322M lung = test system: NCI-H322M lung
HOP-62 NSCLC = test system: HOP-62 NSCLC
NCI-H460 lung = test system: NCI-H460 lung
HOP-92 NSCLC = test system: HOP-92 NSCLC
NCI-H522 lung = test system: NCI-H522 lung
A549/ATCC NSCLC = test system: A549/ATCC NSCLC
786-0 renal = test system: 786-0 renal
COLO 205 colon = test system: COLO 205 colon
DU-145 prostate = test system: DU-145 prostate
K-562 leukemia = test system: K-562 leukemia
MALME-3M melanoma = test system: MALME-3M melanoma
MDA-MB-231 breast = test system: MDA-MB-231 breast
RXF 393 renal = test system: RXF 393 renal
SF-268 CNS = test system: SF-268 CNS
SF-295 CNS = test system: SF-295 CNS
SF-539 CNS = test system: SF-539 CNS
UACC-257 melanoma = test system: UACC-257 melanoma
M14 melanoma = test system: M14 melanoma

Compound	growth (NCI-H23 lung)	growth (NCI-H226 lung)	growth (NCI-H322M lung)	growth (HOP-62 NSCLC)	growth (NCI-H460 lung)	growth (HOP-92 NSCLC)	growth (NCI-H522 lung)	growth (A549/ATCC NSCLC)	growth (786-0 renal)	growth (COLO 205 colon)	growth (DU-145 prostate)	growth (K-562 leukemia)	growth (MALME-3M melanoma)	growth (MDA-MB-231 breast)	growth (RXF 393 renal)	growth (SF-268 CNS)	growth (SF-295 CNS)	growth (SF-539 CNS)	growth (UACC-257 melanoma)	growth (M14 melanoma)
COc1cc(Nc2nc(NCCN)nc3cc[nH]c(=O)c23)cc(OC)c1	65.1%	93.7%	83%	97.8%	96.9%	59.5%	72.9%	90.5%	86.9%	55.3%	65%	75.8%	46.9%	75.7%	58.7%	77.3%	102%	76.3%	72.5%	49.7%
Cc1ccc(S(=O)(=O)Oc2ccc(NC(=O)c3ccc(Cl)cc3)cc2)cc1	102%	109%	91%	91.1%	103%	102%	83.8%	95%	91.1%	113%	105%	92.8%	100%	97%	115%	94.4%	93.4%	93.7%	111%	94.3%
O=C(S)CNC(=O)c1ccccc1	94.3%	101%	95.1%	92.7%	105%	74.7%	86.4%	99.8%	98.1%	107%	98.8%	95.1%	84.2%	97.6%	92.7%	86.5%	111%	93.4%	98%	95.9%
COc1cc(C(=O)c2cnc(-c3c[nH]c4cccc(C)c34)[nH]2)cc(OC)c1OC	24%	57%	40.3%	36.2%	3.6% (active)	5.73% (active)	-4.91% (active)	20.4%	10.4%	-29.3% (active)	-6.2% (active)	8.72% (active)	53.8%	-3.1% (active)	75.2%	18.9%	7.59% (active)	0.434% (active)	83.9%	-2.55% (active)
CC(C)c1cc(C(C)C)c(S(=O)(=O)Oc2ccc(NC(=O)c3ccc(Cl)cc3)cc2)c(C(C)C)c1	15.2%	51.6%	60.4%	57.9%	13.4%	19.1%	7.91% (active)	27.5%	33.8%	32.7%	43.7%	16.4%	53.8%	52.1%	51.4%	50.6%	11.4%	73.6%	24.7%	36.2%
CCCCCCCCCCCCCCCCCCOc1ccccc1CC(=O)OCC[N+](CC)(CC)CC	13.1%	53.7%	70.6%	41%	34.6%	6.81% (active)	10.5%	29.3%	22.6%	-27.3% (active)	33.9%	6.67% (active)	-8.97% (active)	-17.3% (active)	-16.9% (active)	23.8%	27.9%	18.5%	48.1%	26.8%
COc1ccc2sc3c(NCCCNCCO)nc4ccccc4c3c(=O)c2c1	63.6%	98%	72.8%	77.3%	-71.1% (active)	31.2%	70.6%	62.6%	63%	-35.4% (active)	41%	-28.2% (active)	85.9%	-12.9% (active)	52.3%	50.8%	85.7%	45.5%	92.3%	-66.6% (active)
CN(C)CC#Cc1ccc2ncc(C#N)c(Nc3ccc(F)c(Cl)c3)c2c1	58.2%	60.8%	14.9%	67.8%	50.8%	56.1%	45.3%	51%	49.4%	71.3%	22.4%	51.4%	45.1%	56.1%	32.4%	59.2%	65.4%	62.4%	76%	40.5%
CCCCOc1nc2c(C)cccc2cc1-c1cc(-c2ccc(Cl)cc2)nc(-c2ccc(Cl)cc2)c1	110%	100%	97.1%	103%	103%	91.4%	97.4%	101%	102%	111%	109%	91.2%	95.5%	89.5%	106%	92.7%	101%	96.8%	98.9%	101%
COc1cccc(-c2nc(-c3ccc(NC(=O)c4ccccc4)cc3)[nH]c2-c2ccnc(Br)c2)c1	27.9%	47%	41.2%	4.28% (active)	19.1%	50.2%	16.2%	39.3%	-10.4% (active)	16.7%	62.2%	2.4% (active)	28.7%	34.2%	-44.3% (active)	51.4%	-62.5% (active)	-5.94% (active)	49.4%	29.6%
CCN(CC)CCNC(=O)c1cn2ncnc(Oc3ccc(NC(=O)Nc4ccc(Cl)c(C(F)(F)F)c4)cc3)c2c1C	-83.6% (active)	6% (active)	4.06% (active)	-78.5% (active)	-74.4% (active)	-39.1% (active)	-63% (active)	-85.2% (active)	-89.9% (active)	-73.4% (active)	-53.3% (active)	-79.1% (active)	-81.1% (active)	-94.6% (active)	-36.3% (active)	-64.6% (active)	-87.4% (active)	-93.1% (active)	-83.2% (active)	-83.3% (active)
COc1cc(CCC[P+](c2ccccc2)(c2ccccc2)c2ccccc2)c(OC)c(OC)c1OC	77.9%	88.8%	83.3%	82.1%	82.2%	61.8%	71.9%	78.2%	75.3%	105%	79.6%	39.8%	53.7%	61.5%	54.2%	64.7%	82.5%	57.7%	60.7%	62%
CCCCCCCCCCCCCCCCCCOc1ccc(CC(=O)OCC[N+](C)(C)C)cc1	93.3%	95.1%	103%	108%	100%	103%	95.7%	94.6%	93%	115%	99.9%	47.7%	113%	110%	90.1%	104%	97.6%	97.9%	108%	91.5%
COc1ccc(C2C(C#N)=C(N)Oc3c2sc2c(C)cccc32)cc1 (stereo not given)	18.2%	13.5%	48.2%	40.8%	7.35% (active)	80%	21.5%	28.4%	27.8%	0.625% (active)	22.4%	6.98% (active)	62.5%	16.6%	-11.7% (active)	49.6%	3.47% (active)	-16.8% (active)	72.1%	8.58% (active)
